The results in this text go back to the supplement of paper PMC9950053.

Structures can show the parent of a compound that is named as a salt.

This assay has as its system Danio rerio larvae (5 dpf). Nature of the assay: combined upward orientation toward moving lines (periods 7-14) minus DMSO control (percentage points); higher = more orientation with moving lines than DMSO larvae. The conditions noted are these: 10 µM; exposure time: 3 h pre-incubation + 3 h imaging. As for the experimental part:
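Wild-type 5 dpf zebrafish larvae (n=48 per drug, 96-well plates, 28.5 °C) were exposed to Tocris FDA-approved library compounds at 10 µM (0.1% DMSO) for 3 h before and 3 h during imaging. Images were taken every 6 s during visual and acoustic stimuli, and larvae were tracked with Z-LaP Tracker. Each measure is the treated-group mean minus the DMSO control mean (n=844), in percentage points. This mapping covers compounds with 5-character plate codes.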
In the case of `COc1ccc(C(CN(C)C)C2(O)CCCCC2)cc1` (stereo unspecified) [Venlafaxine hydrochloride], the “combined upward orientation toward moving lines” value amounted to 0.349.
